Measured values as given in PubChem BioAssay (NCI).
Where “and” joins values, the source holds several entries; their conditions need not be identical. Equal values may be shown once. This is part of a sample that, as a whole, favours compounds with a hit. Of some 83,000 tested, about 20% had one in any assay.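 The test compound was applied at a single concentration to cells in 96-well plates for 48 hours, and percent growth was recorded.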 A number with no mark means an inactive call. Calls of active or inactive are those of the source. The calls were made as follows: active = growth percent below 10; inactive = the rest.

Test system: MDA-MB-468 breast
Test: NCI-60 one-dose screen, 48 h (100 = growth as untreated, 0 = no growth, -100 = all killed)
Conditions: 10 µM unless noted

| Compound | growth |
| --- | --- |
| CCCCC(=O)N/N=C/c1cc(I)cc(I)c1O | 69% |
| CCOC(=O)c1c(C)nc2c(c1N)CC(=O)N2Cc1ccc(OC)cc1 | 36.2% |
| CCCCC1=C(Br)C(=O)c2ncccc2C1=O | 84.2% |
| Cc1nc2ccccc2c(/C=C/c2ccccc2)c1C(=O)/C=C/c1ccc(Cl)cc1 | 19.4% |
| COc1cc(/C=N\NC(=O)CN2CCN(c3cc4c(cc3F)c(=O)c(C(=O)N/N=C/c3cc(OC)c(OC)c(OC)c3)cn4C3CC3)CC2)cc(OC)c1OC | -31.1% (active) |
| Nc1cc2[nH]c(=O)c3ccccc3c2cc1Br | -50.6% (active) |
| CC#CC#Cc1cccc(=O)o1 | 29.3% |
| O=C1N/C(=N\c2nnc(-c3ccc(O)cc3)s2)S/C1=C\c1ccccc1O | 99.4% |
| C1CN(CC2CCC(CN3CCOCC3)O2)CCO1 (configuration not stated) | 102% |
| CCc1ccc2c(c1)N(CCO)C1=C(C(=O)OC1)C2c1cc(OC)c(OC)c(OC)c1 (configuration not stated) | 2.83% (active) |
| O=C1/C(=N\c2cc(=O)[nH]n2S(=O)(=O)c2ccccc2)Nc2ccccc21 | 106% |
| CCCCCCCCCC(=O)NC(C)(C)C(=O)N1CCC[C@H]1C(=O)N[C@@H](CC(C)C)C(=O)N[C@@](C)(CC)C(=O)N[C@@H](CCC(N)=O)C(=O)N[C@H](CCC(N)=O)C(=O)NC(C)(C)C(=O)NC(C)(C)C(=O)N[C@@H](CCC(N)=O)C(=O)N[C@H](CC(C)C)C(=O)N[C@H](CO)CC(C)C | -94.3% (active) and -88.5% (active) |
| Cn1cnc([N+](=O)[O-])c1S(=O)(=O)Oc1ccc(Cl)cc1 | 29.8% |
| COc1cc2nc(Cl)nc(Nc3cccc(C4=Nc5c(N)nc(N)nc5NC(c5ccc(F)cc5)C4)c3)c2cc1OC (configuration not stated) | 45.8% |
| Cc1cc(O)ccc1O | 107% |
| O=C1c2ccccc2C(=O)c2cc(Cn3c[n+](Cc4ccc5ccccc5c4)c4ccccc43)ccc21 | -27.6% (active) |
| CC(=O)OC/C=C(/C)C[P+](c1ccccc1)(c1ccccc1)c1ccccc1 | 1.61% (active) |
| CC(C)c1c(C(=O)c2ccccc2)c(-c2ccccc2)c(-c2ccc(F)cc2)n1CC[C@@H](O)C[C@@H](O)CC(=O)O | 39.2% |
| CCOC(=O)C1=C(Nc2ccc(OC)cc2)C(N)=NC1=N | 31.9% |

| Compound | growth |
| --- | --- |
| COc1ccc(-c2nn(-c3ccc(Cl)cc3)cc2-c2nc3ccccc3[nH]2)cc1 | 106% |
| CCOc1ccccc1/C=N\N=C(\N)N/N=C/c1ccccc1OCC | -8.3% (active) |
| CC(C)N=C1CCCC1C(=S)SSC(=S)C1CCCC1=NC(C)C (configuration not stated) | 63.6% |
| COc1cc(F)c(/C=C/c2cc(/C=C/c3cc(OC)c(OC)cc3F)n(-c3cc(F)cc(F)c3)n2)cc1OC | -37.6% (active) |
| Cc1ccc(/C=C/c2nn3c(-c4ccco4)nnc3s2)cc1 | 116% |
| CC1=C[C@H]2c3c(c(O)c(O)c4oc5c(C)cccc5c(=O)c34)[C@H](c3cc(O)c(O)c4oc5c(C)cccc5c(=O)c34)[C@H]2C(C)(C)C1 | 21.6% |
| O=C(O)c1ccc(NC(=O)c2ccc(Nc3ccnc(C(F)(F)F)c3)cc2)cc1 | 99.8% |
| O=C(CCSc1nnc2n(Cc3ccccc3)c(=O)c3c4c(sc3n12)CCCC4)N1CCN(c2ccccc2)CC1 | 101% |
| Cc1[nH]c(-c2nc3ccccc3[nH]2)c(C)c1C(=O)N1CCOCC1 | 91.6% |
| C/C(=N\Nc1ccc(Cl)cn1)c1ccccn1 | -41% (active) |
| Cc1cc(Cl)ccc1NC(=O)c1cc2ccccc2cc1O | -9.61% (active) |
| CCCCN(CCCC)c1cc(C(=O)CCCCCN)c2ccccc2n1 | 84.5% |
| O=C1Nc2ccc(F)cc2/C1=C\C(=O)c1ccc(NS(=O)(=O)c2ccccc2)cc1 | 90.3% |
| NC(=NCCCC1(c2ccccc2)CCCC1)Nc1ccc(Cl)cc1 | -83.1% (active) |
| Cc1cc(=O)[nH]c(N/N=C/c2ccccc2O)n1 | 58.1% |
| Cc1ccc(-n2c(=S)[nH]c3sc4c(c3c2=O)CCC(=O)C4)cc1 | 51.1% |
| Cc1nn2c(/C=C3/C(=O)Nc4cc(Cl)ccc43)c(-c3ccccc3)nc2s1 | 11% |
| Cn1c(NCCc2ccc(O)c(O)c2)nc2c1c(=O)n(Cc1ccc(Cl)cc1)c(=O)n2C | 19.4% |
